Measurements reported in PubChem BioAssay (NCATS).
A number with no mark means an inactive call. Calls of active or inactive are those of the source. No rule for the calls is given here.

These compounds were tested on HIV-1 nucleocapsid protein NCp7 (binding to TG oligonucleotide) (assay: HIV Nucleocapsid (AID 346;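 also: potency is for inhibitors that block NC binding and lower polarization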)). Conditions: HIV-1 NC / fluorescein-TGTGTGTG probe, fluorescence polarization.
Outline: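 Fluorescence polarization readout: labelled TG4xF oligo (10 nM) with 100 nM nucleocapsid protein, high-salt (250mM NaCl) Hepes pH 7.5 buffer containing zinc and fresh reducing agents. Compounds added by pin tool; incubation 1 hr, room temperature.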
Potency is read from the fitted curve at half-maximal effect.

Row | Structure (SMILES) | Potency
1 | COc1ccccc1-c1nc(Nc2ccncc2)c2ccccc2n1 | > 20 µM
2 | O=C(Oc1ccccc1)N1CCC2(CC1)CCN(c1ccccn1)CC2 | > 20 µM
3 | COc1ccc(CNc2ncncc2-c2ccc(C(=O)N(C)C)cc2)c(OC)c1 | > 20 µM
4 | COc1ncc2ncc(=O)n(C[C@H]3CCCO3)c2n1 | > 20 µM
5 | Cc1nc2cnc(Oc3ccccc3)nc2n(C)c1=O | > 20 µM
6 | O=C(c1ccncc1)N1CCC2(CCCN(Cc3ccncc3)C2)CC1 | > 20 µM
7 | COc1ccc(-n2c(=O)c(-c3ccccc3)nc3cnc(N4CCN(C)CC4)nc32)cc1 | > 20 µM
8 | O=C(c1cnccn1)N1CCC2(CCCN(Cc3nccs3)C2)CC1 | > 20 µM
9 | COCC(=O)N1CCC2(CCN(Cc3ccc(C#N)cc3)CC2)CC1 | > 20 µM
10 | c1ccc(CNc2ncnc3ccc(-c4cccnc4)cc23)cc1 | > 20 µM
11 | COc1ccc(C(=O)N2CCC3(CC2)CN(C(=O)Nc2cccc(C#N)c2)C3)cc1 | > 20 µM
12 | O=C(c1ccncc1)N1CCC2(CCCN(Cc3ccccc3)C2)CC1 | > 20 µM
13 | N#CCCn1c(=O)c(-c2ccc(F)cc2)nc2cnc(OCc3ccccc3)nc21 | > 20 µM
14 | CS(=O)(=O)N1CCC2(CC1)CN(c1ccccn1)C2 | > 20 µM
15 | COCC(=O)N1CCC2(CC1)CN(C(=O)Nc1cccc(F)c1)C2 | > 20 µM
16 | CS(=O)(=O)N1CCC[C@@]2(CCN(C(c3ccccc3)c3ccccc3)C2)C1 | > 20 µM
17 | CCNc1ncc2nc(-c3cc(F)cc(F)c3)c(=O)n(CCc3ccccc3)c2n1 | > 20 µM
18 | O=C(c1csnn1)N1CCC2(CC1)CN(c1ccccn1)C2 | > 20 µM
19 | CC(C)CN1CCCC2(CCN(C(=O)c3csnn3)CC2)C1 | > 20 µM
20 | Cc1cccc(CNc2ccnc(-c3ccccc3CN(C)C)n2)c1 | > 20 µM

Row | Structure (SMILES) | Potency
21 | CN(C)C(=O)c1ccc(-c2ccc3ncnc(NCc4ccccc4)c3c2)cc1 | > 20 µM
22 | CCNc1ncc2nc(-c3ccccc3)c(=O)n(C[C@H]3CCCO3)c2n1 | > 20 µM
23 | O=C(c1cnccn1)N1CCC2(CCN(Cc3ccccc3)CC2)CC1 | > 20 µM
24 | COCC(=O)N1CCC2(CCCN(C(c3ccccc3)c3ccccc3)C2)CC1 | > 20 µM
25 | COc1ccc(Oc2ncc3nc(-c4ccc(OC)cc4)c(=O)n(Cc4cccs4)c3n2)cc1 | > 20 µM
26 | O=C(c1cnccn1)N1CCC2(CCCN(c3cccc(-c4ccccc4)c3)C2)CC1 | > 20 µM
27 | CN(C)C(=O)c1ccc(-c2cc(NCc3cccnc3)ncn2)cc1 | > 20 µM
28 | COCCn1c(=O)c(-c2cn(C)c3ccccc23)nc2cnc(Oc3ccc(OC)cc3)nc21 | > 20 µM
29 | COCC(=O)N1CCC2(CC1)CN(c1ccccn1)C2 | > 20 µM
30 | Cn1c(=O)c(-c2cc(F)cc(F)c2)nc2cnc(Nc3ccccc3)nc21 | > 20 µM
31 | c1ccc(CNc2ncnc3ccc(-c4ccoc4)cc23)cc1 | > 20 µM
32 | COC(=O)N1CCC2(CC1)CCN(c1ncccn1)CC2 | > 20 µM
33 | COCCn1c(=O)c(-c2cccc(F)c2)nc2cncnc21 | > 20 µM
34 | O=c1c(-c2ccc(Cl)cc2)nc2cnc(N3CCOCC3)nc2n1C1CC1 | > 20 µM
35 | CCNc1ncc2nc(-c3cccs3)c(=O)n(CCC#N)c2n1 | 6.37 µM (active)
36 | COCCn1c(=O)c(-c2cccs2)nc2cnc(Oc3ccccc3)nc21 | > 20 µM
37 | CN1CCN(c2ncc3ncc(=O)n(C[C@H]4CCCO4)c3n2)CC1 | > 20 µM
38 | Cn1cccc1C(=O)N1CCC[C@@]2(CCN(Cc3ccc(C#N)cc3)C2)C1 | > 20 µM
39 | COc1ccccc1CN1CCCC2(CCN(C(=O)c3cnccn3)CC2)C1 | > 20 µM
